Experimental data from PubChem BioAssay (Tox21).
Inconclusive results are not listed. A call without a number means that no potency is given here. The source made the active and inactive calls. Unless noted, calls come from the whole dose curve; as a rule, active = well fitted curve in the direction sought with a large enough effect in the repeat runs; inconclusive = weak or mixed curves; inactive = no such curve, though single readings can be large; an effect the other way counts as inactive or inconclusive.

Key:
[1] = qHTS assay to identify small molecule agonists of the RXR signaling pathway - cell viability counter screen (AID 1159529); note: nearly all actives have a fitted effect of over 50% in size; note: potency is the fitted concentration of half-maximal effect
In short: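 Same-well viability check after the LiveBLAzer FRET read: CellTiter-Glo added, luminescence measured after 30 min at room temperature. Reporter HEK 293T cells had been treated with compounds for 16 hr following a 5 hr preincubation.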

[2] = qHTS assay to identify small molecule antagonists of the retinoid acid receptor (RAR) signaling pathway - cell viability counter screen (AID 1159551); note: nearly all actives have a fitted effect of over 35% in size
In short: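 C3RL4 cells were seeded overnight at 37 C, then treated with compounds plus 1 uM (final) retinol for 6 h at 37 C. Viability was read as ATP by CellTiter-Glo luminescence after 30 min at room temperature.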

[3] = qHTS assay to identify small molecule antagonists of the retinoic acid receptor (RAR) signaling pathway (AID 1159552; note: nearly all actives have a fitted effect of over 50% in size)
In short: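 Readout: luciferase luminescence, 30 min post-reagent at RT. Setup: C3RL4 RARE reporter cells, compounds plus retinol 1 uM final, 6 hr incubation at 37 C and 5% CO2.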

[4] = qHTS assay to identify small molecule agonists of the retinoic acid receptor (RAR) signaling pathway (AID 1159553); note: potency is the fitted concentration of half-maximal effect
In short: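 C3RL4 cells carrying a RARE luciferase reporter were plated overnight at 37 C, then exposed to compounds in DMSO for 6 hr at 37 C and 5% CO2. Luminescence was read 30 min after luciferase reagent addition at room temperature.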

[5] = qHTS assay to identify small molecule antagonists of the estrogen related receptor (ERR) signaling pathway - cell viability counter screen (AID 1224818);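 note: series mostly up to about 46 µM; viability measured after 17.5 h of compound exposure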
In short: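 ERR reporter cells plated 6 h at 37 C/5% CO2, then compounds in DMSO pin-transferred and incubated 17.5 h at 37 C. Viability read as CellTiter-Fluor fluorescence after 30 min at 37 C.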

[6] = qHTS assay to identify small molecule antagonists of the estrogen related receptor (ERR) signaling pathway (AID 1224819;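 note: luminescence from an ERR-driven luciferase reporter measured with One-Glo reagent; series mostly up to about 46 µM; nearly all actives have a fitted effect of over 50% in size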)
In short: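 ERR reporter cells were plated at 2,000 cells/well and left 6 h at 37 C/5% CO2 before pin-tool transfer of compounds in DMSO. After 18 h at 37 C, One-Glo was added and luminescence was read 30 min later at room temperature.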

[7] = qHTS assay to identify small molecule agonists of the estrogen related receptor (ERR) signaling pathway (AID 1224820)
In short: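 ERR reporter cell line (from NTP), 2,000 cells/well, incubated 6 h before compound addition, then 18 h at 37 C. Luminescence measured 30 min after One-Glo reagent at room temperature.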

[8] = tested on: estrogen-related receptor alpha (ERRalpha) with PGC-1alpha coactivator, human; test: qHTS assay to identify small molecule antagonists of the estrogen related receptor signaling pathway with the pleiotropic PPARgamma coactivator (PGC) (AID 1224821; calls by dose curve;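 note: series mostly up to about 46 µM; lower luminescence signal means antagonism of PGC/ERR signalling; nearly all actives have a fitted effect of over 50% in size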)
In short: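 PGC/ERR reporter cell line, plated 6 h before compound addition, then exposed 18 h at 37 °C. Luciferase activity read by luminescence 30 min after One-Glo addition; decrease indicates antagonism.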

[9] = qHTS assay to identify small molecule antagonists of the estrogen related receptor signaling pathway with the pleiotropic PPARgamma coactivator (PGC) cell viability counter screen (AID 1224822; note: series mostly up to about 46 µM)
In short: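 PGC/ERR cells were seeded at 2,000 cells/well, rested 6 h at 37 C/5% CO2, then given compounds in DMSO by pin tool and incubated 17.5 h at 37 C. Viability came from CellTiter-Fluor fluorescence after 30 min.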

COc1ccc2cc(C=O)ccc2c1
Potency [1]: inactive | outcome [2]: inactive | Potency [3]: inactive | Potency [4]: inactive

CCC(=O)/C=C/c1ccc(OC)cc1
Potency [1]: inactive | outcome [2]: inactive | Potency [3]: inactive

COC(=O)CCCCCCCCC(=O)OC
Potency [1]: inactive | outcome [2]: inactive

C=C(C)C1CC=C(C)C(O)C1 (centres undefined)
outcome [2]: inactive | Potency [3]: inactive | Potency [4]: inactive

O=C1CC2(CCCC2)CC(=O)N1
Potency [3]: inactive | Potency [4]: inactive

Oc1cc(O)c2c(c1)O[C@H](c1ccc(O)c(O)c1)[C@H](O)C2
outcome [2]: inactive | Potency [3]: inactive

CCCC(=O)O[C@]1(C(=O)CCl)[C@@H](C)C[C@H]2[C@@H]3CCC4=CC(=O)C=C[C@]4(C)[C@@]3(F)C(=O)C[C@@]21C
outcome [2]: inactive

C1=C\CC/C=C\CC/C=C\CC/1
outcome [2]: inactive | Potency [3]: inactive | Potency [4]: inactive

CC(C)c1ccc2oc3nc(N)c(C(=O)O)cc3c(=O)c2c1
Potency [1]: inactive | Potency [3]: inactive

CC(C)c1cccc(C(C)C)c1N
Potency [3]: inactive | Potency [4]: inactive

CCCC=O
outcome [2]: inactive | Potency [3]: inactive | Potency [4]: inactive

CCCCCCOC(=O)c1ccccc1O
Potency [1]: inactive | Potency [3]: inactive | Potency [4]: inactive

C[C@H]1O[C@@H](n2cc(F)c(=O)[nH]c2=O)[C@H](O)[C@@H]1O
Potency [1]: inactive | Potency [3]: inactive | outcome [5]: inactive | outcome [6]: inactive | outcome [7]: inactive | outcome [8]: inactive | outcome [9]: inactive

NC(=O)c1ncn([C@@H]2O[C@H](CO)[C@@H](O)[C@H]2O)c1O
Potency [1]: inactive | outcome [2]: inactive | Potency [3]: inactive | Potency [4]: inactive | outcome [5]: inactive | outcome [9]: inactive

c1ccc(SCCSc2ccccc2)cc1
outcome [2]: inactive | Potency [3]: inactive

c1cc(CN2CCCCC2)cc(OCCCNc2nc3ccccc3s2)c1
Potency [1]: inactive | outcome [2]: inactive | Potency [3]: inactive | outcome [5]: inactive | outcome [7]: inactive | outcome [8]: inactive

CCOC(=O)Cn1c(=O)sc2cccc(Cl)c21
Potency [1]: inactive | Potency [3]: inactive | Potency [4]: inactive

Cc1c(C)n(CCN(C)C)c2ccc(C(=O)OCCN(C)C)cc12
Potency [3]: inactive | Potency [4]: inactive

CCOC(=O)Nc1ccc2c(c1)N(C(=O)CCN1CCOCC1)c1ccccc1S2
outcome [2]: inactive | Potency [3]: inactive | Potency [4]: inactive

Cc1ccccc1C(=O)O
outcome [2]: inactive

CCCOc1ccccc1-c1nc2n[nH]nc2c(=O)[nH]1
Potency [1]: inactive | outcome [2]: inactive | Potency [3]: inactive | Potency [4]: inactive | outcome [5]: inactive | outcome [9]: inactive

CCCCCCOC(=O)CC(CC(=O)OCCCCCC)(OC(=O)CCC)C(=O)OCCCCCC
outcome [2]: inactive | Potency [3]: inactive

CCCCCCCCCCCCCCC
Potency [1]: inactive | Potency [3]: inactive | Potency [4]: inactive

Cc1nc(-c2ccc(OCC(C)C)c(C#N)c2)sc1C(=O)O
Potency [1]: inactive | outcome [2]: inactive | Potency [3]: inactive | Potency [4]: 94.4 nM (active)

C1C2OC2C2C1C1CC2C2OC12 (centres undefined)
outcome [2]: inactive | Potency [3]: inactive | Potency [4]: inactive

CCCCCN(CCCCC)C(=O)C(CCC(=O)O)NC(=O)c1ccc(Cl)c(Cl)c1 (centres undefined)
Potency [1]: inactive | outcome [2]: inactive | Potency [3]: inactive | Potency [4]: inactive | outcome [5]: inactive | outcome [9]: inactive

CCO[Si](CCCN=C=O)(OCC)OCC
Potency [1]: inactive | Potency [3]: inactive

Oc1ccc2c(c1)OC[C@@H](N1CCC(O)(c3ccc(F)cc3)CC1)[C@H]2O
Potency [1]: inactive | outcome [2]: inactive | Potency [3]: inactive | Potency [4]: 531 nM (active)

CCC(C)OC(=O)N1CCCCC1CCO (centres undefined)
Potency [1]: inactive | Potency [3]: inactive

Cc1ccccc1Br
outcome [2]: inactive | Potency [3]: inactive

CCCCCCCCN(C)CCCCCCCC
outcome [2]: inactive | Potency [3]: inactive | Potency [4]: inactive

N#CCc1ccccc1[N+](=O)[O-]
outcome [2]: inactive | Potency [3]: inactive | Potency [4]: inactive

CN(C)C(=O)C(CCN1CCC(O)(c2ccc(Cl)cc2)CC1)(c1ccccc1)c1ccccc1
Potency [1]: inactive | outcome [2]: inactive | Potency [3]: inactive | Potency [4]: inactive | outcome [5]: inactive | outcome [7]: inactive | outcome [9]: inactive

C=C(C)C(=O)OCCC(C)OC(=O)C(=C)C (centres undefined)
outcome [2]: inactive | Potency [3]: inactive | Potency [4]: inactive

Cc1onc(-c2ccccc2)c1-c1ccc(S(N)(=O)=O)cc1
outcome [2]: inactive | Potency [3]: inactive

O=C(O)/C=C/c1ccc(Cn2ccnc2)cc1
outcome [2]: inactive

CC(C)(O)c1ccccc1
Potency [1]: inactive | Potency [3]: inactive

COC(=O)[C@H]1[C@H]2C[C@@H]3c4[nH]c5cc(OC)ccc5c4CCN3C[C@H]2C[C@@H](OC(=O)COc2ccc(OC)cc2)[C@@H]1OC
Potency [1]: inactive | Potency [3]: inactive | Potency [4]: inactive

CCCCc1ccc2cccc(S(=O)(=O)O)c2c1
outcome [2]: inactive | Potency [3]: inactive | Potency [4]: inactive

CCCC(C)C(=O)O (centres undefined)
Potency [1]: 18.7 µM (active) | outcome [2]: inactive | Potency [3]: inactive | Potency [4]: inactive

CC(C)(C)N(CCO)CCO
Potency [1]: inactive | outcome [2]: inactive | Potency [3]: inactive | Potency [4]: inactive
